According to PubChem BioAssay AID1159580 (chemical genetic matrix, 2015):
“And” between values parts separate entries of the source, which are not always exact repeats. Identical values can stand only once. Out of some 5,500 compounds screened, about 2,000 (36%) were called active. Not shown: some 18% with an inconclusive outcome. No stated cut-off is given here; in the data, active means normalized growth mostly below about 0.91 (no sharp cut-off); inconclusive means no clear call, values can overlap the other calls; inactive means mostly above about 0.92. Some of the results follow.

Assay: chemical genetic growth profiling, strain panel (AID 1159580);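 further: tested at 20 µM; growth read once vehicle control cultures reached saturation at 30 °C; 1 = growth at the plate median or of vehicle wells; lower values mean less growth of the strain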
Settings: S. cerevisiae deletion strains, growth OD

Measured: normalized growth

N=c1nc(N2CCCCC2)cc(N)n1O
inactive: locus YAL013W, strain DEP1, active compounds read low 0.981 and 0.989 | locus YAL021C, strain ccr4, active compounds read low 0.989 | locus YAL026C, strain drs2, active compounds read low 1 | locus YAL030W, strain snc1, active compounds read low 0.984 | locus YAL040C, strain CLN3, active compounds read low 1.03 | locus YBL061C, strain skt5, active compounds read low 0.977 | locus YBR009C, strain hhf1, active compounds read low 1 | locus YBR021W, strain FUR4, active compounds read low 1.09 | locus YBR023C, strain chs3, active compounds read low 0.985 | locus YBR171W, strain sec66, active compounds read low 0.984 | locus YBR229C, strain ROT2, active compounds read low 0.955 | locus YBR231C, strain swc5, active compounds read low 1 | locus YBR279W, strain paf1, active compounds read low 0.992 | locus YCL011C, strain gbp2, active compounds read low 0.963 | locus YCL016C, strain dcc1, active compounds read low 0.97 | locus YCL029C, strain bik1, active compounds read low 0.99 | locus YCL061C, strain MRC1 (second series), active compounds read low 1 | locus YCL061C, strain MRC1, active compounds read low 0.991 | locus YCL069W, strain vba3, active compounds read low 0.992 | locus YCR088W, strain abp1, active compounds read low 0.989 | locus YDL005C, strain med2, active compounds read low 0.997 | locus YDL035C, strain GPR1, active compounds read low 0.98 | locus YDL040C, strain nat1, active compounds read low 0.992 | locus YDL074C, strain BRE1, active compounds read low 1.02 | locus YDL101C, strain DUN1, active compounds read low 0.988 | locus YDL134C, strain PPH21, active compounds read low 0.975 | locus YDL185W, strain tfp1, active compounds read low 0.978 | locus YDL192W, strain arf1, active compounds read low 0.983 | locus YDR001C, strain nth1, active compounds read low 0.979 | locus YDR069C, strain doa4, active compounds read low 0.996 | locus YDR101C, strain arx1, active compounds read low 1.01 | locus YDR137W, strain rgp1, active compounds read low 0.977 | locus YDR150W, strain NUM1, active compounds read low 0.963 and 1.01 | locus YDR159W, strain sac3, active compounds read low 1.04 | locus YDR162C, strain NBP2, active compounds read low 0.968 | locus YDR195W, strain ref2 0.981 | locus YDR297W, strain sur2, active compounds read low 0.981 | locus YDR318W, strain mcm21, active compounds read low 1 | locus YDR334W, strain swr1, active compounds read low 0.936 | locus YDR335W, strain msn5, active compounds read low 0.979 | locus YDR363W, strain ESC2, active compounds read low 0.979 | locus YDR388W, active compounds read low 0.949 | locus YDR392W, strain spt3, active compounds read low 0.964 | locus YDR502C, strain sam2, active compounds read low 0.959 | locus YEL003W, strain gim4, active compounds read low 0.992 | locus YEL037C, strain rad23, active compounds read low 0.989 | locus YEL061C, strain CIN8 (second series), active compounds read low 0.982 | locus YEL061C, strain CIN8, active compounds read low 0.982 | locus YER002W, strain NOP16, active compounds read low 1.02 | locus YER015W, strain faa2, active compounds read low 0.985 | locus YER016W, strain bim1, active compounds read low 0.998 | locus YER110C, active compounds read low 0.955 | locus YER111C, strain swi4, active compounds read low 0.987 | locus YER155C, strain BEM2 (second series), active compounds read low 1.03 | locus YER155C, strain BEM2, active compounds read low 1.01 | locus YER167W, strain BCK2, active compounds read low 0.989 | locus YFR010W, strain ubp6, active compounds read low 0.982 | locus YGL078C, strain dbp3, active compounds read low 0.985 | locus YGL086W, strain mad1, active compounds read low 0.961 | locus YGL167C, strain pmr1, active compounds read low 0.985 | locus YGL173C, strain kem1, active compounds read low 0.984 | locus YGL227W, strain vid30, active compounds read low 0.996 | locus YGL240W, strain doc1, active compounds read low 1 | locus YGL248W, strain PDE1, active compounds read low 0.981 | locus YGL253W, strain hxk2, active compounds read low 0.96 | locus YGR078C, strain PAC10, active compounds read low 1 and 0.978 | locus YGR135W, strain pre9, active compounds read low 0.99 | locus YGR229C, strain SMI1, active compounds read low 1.01 | locus YGR252W, strain gcn5, active compounds read low 0.867 | locus YHR013C, strain ard1, active compounds read low 0.962 | locus YHR027C, strain rpn1, active compounds read low 0.976 | locus YHR030C, strain SLT2, active compounds read low 0.982 | locus YHR079C, strain IRE1 (second series), active compounds read low 1 | locus YHR079C, strain IRE1, active compounds read low 0.997 | locus YHR094C, strain hxt1, active compounds read low 0.991 | locus YHR129C, strain ARP1, active compounds read low 0.988 | locus YHR142W, strain chs7, active compounds read low 0.971 | locus YHR200W, strain rpn10, active compounds read low 0.993 | locus YIL066C, strain RNR3, active compounds read low 0.975 | locus YIL073C, strain SPO22, active compounds read low 0.94 | locus YIL125W, strain kgd1, active compounds read low 0.985 | locus YIR030C, strain dcg1, active compounds read low 0.982 | locus YJL092W, strain hpr5, active compounds read low 0.988 | locus YJL095W, strain BCK1 (second series), active compounds read low 0.986 | locus YJL095W, strain BCK1, active compounds read low 1.01 and 0.985 | locus YJL115W, strain asf1, active compounds read low 0.966 | locus YJL129C, strain trk1, active compounds read low 1 | locus YJL134W, strain LCB3, active compounds read low 0.978 | locus YJL154C, strain vps35, active compounds read low 0.976 | locus YJL164C, strain tpk1, active compounds read low 0.999 | locus YJL166W, strain qcr8, active compounds read low 0.957 | locus YJL168C, strain set2, active compounds read low 0.995 | locus YJL187C, strain SWE1 (second series), active compounds read low 0.983 | locus YJL187C, strain SWE1, active compounds read low 0.992 | locus YJR043C, strain POL32, active compounds read low 1.02 | locus YJR066W, strain TOR1, active compounds read low 0.932
